Shiga inhibitor = inhibitors of Shiga toxin in Vero cells. AID 2315. inhibition, % at 38.7 µM. Vero cells, Shiga toxin protein synthesis inhibition reporter. 290,000 compounds, 9.2% hits; in the data active = inhibition mostly above about 28%, no sharp cut-off; inactive = mostly below about 43%
Pf growth 96h = P. falciparum growth inhibition at 96 hours; P. falciparum luciferase reporter growth, 96 h; 320,000 compounds, 6.9% hits; Potency, µM (highest dose often 28.7 µM), most hits filed as inhibitors; AID 504834
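96 h incubation, 37 C, 5% CO2, of luciferase-reporter P. falciparum-infected RBCs (2% hematocrit, 0.05% parasitemia final) with test compounds; endpoint luminescence.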
Pf growth 48h = inhibits P. falciparum growth in the first generation, 48 h. 310,000 compounds, 5.9% hits. Potency, µM (highest dose often 28.7 µM), usual class: inhibitors. AID 504832. P. falciparum luciferase growth in erythrocytes, 48 h
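Erythrocytes infected with P. falciparum carrying an integrated firefly luciferase reporter (2% hematocrit, 0.1% parasitemia final) were exposed to compounds in RPMI 1640 with 0.5% Albumax at 37 C, 5% CO2. Growth inhibition was scored as reduced luminescence.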
LmPK inh = blocks Leishmania mexicana pyruvate kinase activity. AID 1721. purified LmPK, Kinase-Glo ATP luminescence, 1 h. 290,000 compounds, 0.37% hits. Potency, µM (top dose mostly 57.5 µM), actives largely listed as inhibitors
Target sequence (Q27686 whole entry, looked up): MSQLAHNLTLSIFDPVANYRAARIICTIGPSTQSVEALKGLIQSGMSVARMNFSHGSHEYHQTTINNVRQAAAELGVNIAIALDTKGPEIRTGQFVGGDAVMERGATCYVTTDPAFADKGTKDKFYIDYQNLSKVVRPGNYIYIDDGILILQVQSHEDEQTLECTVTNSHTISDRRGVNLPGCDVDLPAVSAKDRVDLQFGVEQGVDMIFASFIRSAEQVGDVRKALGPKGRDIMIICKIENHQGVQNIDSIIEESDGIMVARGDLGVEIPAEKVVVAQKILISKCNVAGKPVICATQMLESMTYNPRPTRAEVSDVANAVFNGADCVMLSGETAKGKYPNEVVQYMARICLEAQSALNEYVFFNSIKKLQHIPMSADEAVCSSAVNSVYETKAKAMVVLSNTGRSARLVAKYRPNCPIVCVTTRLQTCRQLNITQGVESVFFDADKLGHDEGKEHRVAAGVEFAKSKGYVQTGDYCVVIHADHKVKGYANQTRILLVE
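Purified LmPK (0.1 nM) converted ADP (0.1 mM) to ATP with PEP (0.5 mM) in imidazole buffer pH 7.2 with KCl and MgCl2, 1 h at room temperature. ATP was read by Kinase-Glo luminescence; data normalized to uninhibited and no-enzyme controls.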
CHX counter = affects cycloheximide protein synthesis inhibition readout, counter-screen; 300,000 compounds, 12% hits; max response, %; AID 2314; cell reporter, cycloheximide protein synthesis inhibition counterscreen; in the data active = max response mostly above about 13%, no sharp cut-off; inactive = mostly below about 14%; also: read at 38.3 µM for the half of the compounds with a filed dose
Numbers stand for hits; i = inactive; ? = inconclusive; nt = no result shown; ! = a repeat was not active; [ ] = remark or other dose. A selection: hits, their analogues and other compounds. The true share with any hit is near 22%. Unless noted, calls follow the shape of the dose curve; as a rule, active = well fitted inhibition curve with a large enough effect; inconclusive = small, poorly fitted or top-dose-only effect, or another doubt; inactive = no such curve, though single readings can be large or run the other way.

SMILES	Shiga inhibitor	Pf growth 96h	Pf growth 48h	LmPK inh	CHX counter
C#CCn1c(=NC(=O)c2ccc(Br)s2)sc2cccc(OC)c21	73	?	?	i	19
O=C(Nc1cccc(O)c1)C1CC(c2ccc(Cl)cc2)=NO1 (stereo not given)	i	i	i	i	i
CCOC(=O)C1(CCCc2ccccc2)CCN(C(=O)CCn2cnnn2)CC1	i	i	i	i	i
C=CCc1cc(Cl)ccc1OCCCNCCO	i	i	9.3µM	i	i
COc1ccc(NC(=O)c2cc(-c3cccnc3)nc3c(C)c(C)ccc23)c(OC)c1	i	0.83µM	?	i	i
O=C1NC(=O)c2cc3ccccc3cc21	nt	i	i	nt	nt
O=C1c2cccnc2C(Nc2ccc(F)c(Cl)c2)N1Cc1cccs1 (stereo not given)	i	i	i	i	i
COc1ccc(N2CCN(C(=O)CSc3nc4nc(C)cc(C)n4n3)CC2)cc1	nt	13µM	?	nt	nt
CCn1c(COc2ccccc2C)nnc1SCC(=O)N1CCN(c2ccccc2)CC1	i	?	10µM	i	i
OCCC1CN(Cc2ccccc2O)CCN1CCc1ccccc1 (stereo not given)	i	i	9.3µM	i	i
C=CCn1c(COc2cccc(C)c2)nnc1SCn1nnc2ccccc2c1=O	i	i	i	i	14
CCC(C)NC(=O)Cn1c(=O)sc2ccccc21 (stereo not given)	i	i	i	i	i
COc1cc(NC(=O)Cc2nn(C)c(=O)c3ccccc23)cc(OC)c1OC	i	10µM	13µM	i	20
CCC(=O)N1CCN(c2ccc(NC(=O)c3ccc([N+](=O)[O-])o3)cc2)CC1	32.7	i	10.4µM	i	21.4
COC(=O)C1=C(CSc2nc3ccccc3s2)NC(=O)NC1c1ccc(F)cc1 (stereo not given)	i	?	?	i	i
CCCSc1nc2cc(C)c(C)cc2n1CC(C)O (stereo not given)	72.5	i	i	i	26.3
Cc1ccc(S(=O)(=O)N2CCOCC2)cc1C(=O)Nc1nc2ccccc2[nH]1	i	i	?	i	18
CCN1CCN(CCc2nc3cc(NC(=O)COc4ccccc4)ccc3n2C)CC1	i	?	?	i	i
COc1ccc(CCn2c(O)c(C=Nc3ccc(F)cc3)c(=O)[nH]c2=O)cc1OC	i	i	i	i	i
COC(=O)C1CN(C(=O)COc2cccc(C)c2C)c2ccccc2O1 (stereo not given)	i	i	i	i	26.1
Cc1ccccc1CSCC(=O)Nc1c(C)n(C)n(-c2ccccc2)c1=O	i	i	i	i	i
CC1(C)Cc2nc3scc(NC(=O)c4ccccc4)c3cc2CO1	i	i	i	i	14.4
C=CCN(c1ccccc1)S(=O)(=O)c1cccc(C(=O)N(CC)CC(=O)Nc2c(F)cccc2F)c1	i	i	?	i	i
Clc1cccc(NCc2cn3cccnc3n2)c1	i	i	i	i	27
COCCCN1C(=O)N(c2ccccc2)C(=O)C1CC(=O)Nc1ccc(F)cc1 (stereo not given)	i	i	i	i	i
SMILES	Shiga inhibitor	Pf growth 96h	Pf growth 48h	LmPK inh	CHX counter
CN(C)CCCN1c2ccccc2CCc2ccccc21	i	nt	nt	i	i
Cc1ccc(O)c(NC(=O)c2cc([N+](=O)[O-])ccc2Cl)c1	i	i	9.28µM	i	i
O=C(COC(=O)c1cnc(Cl)c(Cl)c1)Nc1ccc(S(=O)(=O)N2CCCC2)cc1	i	i	i	i	i
O=C(CSc1nnc(-c2ccncc2)o1)N1CCc2ccccc2C1	i	i	i	i	i
CCOC(=O)C1(CC2CC2)CCN(C(=O)c2cc(C)nc3ccc(CC)cc23)CC1	i	2.1µM	?	i	i
Cc1ccc(NC(=O)CSc2nnc(Cc3cccn3C)n2-c2ccc(F)cc2)c(C)c1	i	9.3µM	nt	i	i
CC(C)Cc1ccc(C(C)C(N)=NCCc2ccccc2)cc1 (stereo not given)	i	?	?	i	i
Cc1ccccc1CC(=O)N1CCCC(CCC(=O)N2CCN(c3ccccn3)CC2)C1 (stereo not given)	i	i	?	i	i
COc1ccc(CNCCCC(=O)Nc2c(Cl)ccc(C)c2Cl)cc1OC	i	i	i	i	i
CC1CCCN(CCOCCOc2ccc(Br)cc2Cl)C1 (stereo not given)	i	i	?	i	i
O=[N+]([O-])c1ccc(-c2cnc(NO)nc2)cc1	i	?	12µM	i	i
Cc1ccc(C)c(S(=O)(=O)N2CCCOC2CNC(=O)C(=O)NCCc2ccccc2)c1 (stereo not given)	i	?	?	i	i
O=C(/C=C/c1cccs1)c1cc(Cl)ccc1O	i	i	?	i	i
CC(=O)Nc1ccc(S(=O)(=O)NCCC(=O)N2CCCCC2)cc1	nt	i	i	nt	nt
CCN1CCCC1CNC(=O)C(=O)NCCc1ccc(OC)c(OC)c1 (stereo not given)	i	i	i	i	i
CCOc1ccc(Cl)cc1CNCCc1ccc(F)cc1	i	?	?	i	i
O=C(CCc1nc2ccccc2c(=O)[nH]1)Nc1nnc(SCc2ccc(F)cc2)s1	nt	i	i	nt	nt
Cc1ccccc1CN1CCN(c2nc3ccccc3s2)CC1	63	i	nt	i	51
CCOC(=O)c1ccccc1NC(=O)c1cc(S(=O)(=O)N2CCOCC2)ccc1F	i	i	i	i	i
Cc1c(Cl)cccc1N=c1c([N+](=O)[O-])nn(-c2ccccc2)n1O	i	?	nt	i	i
O=C(COC(=O)[C@@H]1CC(O)CN1S(=O)(=O)c1ccc(Cl)cc1)NC(=O)NCc1ccccc1 (stereo not given in full)	nt	i	i	nt	nt
Cc1ccsc1C(=O)Nc1ccc(S(=O)(=O)N2CCOCC2)cc1	nt	i	i	nt	nt
COc1cc(O)c(C(CC(=O)N2CCOCC2)c2cc(OC)c(OC)c(OC)c2)c(OC)c1 (stereo not given)	i	i	?	i	i
COc1ccccc1S(=O)(=O)Nc1cc(C)nn1-c1ccc(C)cc1	i	?	2.6µM	i	i
O=C(Nc1ccc(Cl)cc1)c1csc(Cc2ccccc2)n1	75.0	i	i	i	36.7
SMILES	Shiga inhibitor	Pf growth 96h	Pf growth 48h	LmPK inh	CHX counter
CCOC(=O)c1ccc(NC(=S)NNC(C)(C)C)cc1	83.8	i	i	i	61.4
COc1cc2oc3cc(C)oc(=O)c3c2cc1OC	i	i	?	i	i
CC1(C)Cc2nc3sc(C(=O)NCCCO)c(N)c3cc2CO1	90.5	i	i	i	28.6
C=CCN(CC=C)Cc1nc(N)nc(Nc2ccccc2C)n1	i	9.3µM	?	i	i
CCOC(=O)N1CCN(S(=O)(=O)N2CCCC(C(=O)NCc3cccc(OC)c3)C2)CC1 (stereo not given)	i	6.6µM	i	i	i
C#CCOCCOCCOCCNc1nc(N2CCN(C(=O)[C@H]([C@@H](C)CC)n3cc(CCCN=C(N)N)nn3)CC2)nc(N2CCN(C(=O)[C@H](CCCCN)n3cc(CC(C)O)nn3)CC2)n1 (stereo not given in full)	nt	?	i	nt	nt
O=c1cc(-c2ccccc2)[nH]n1-c1ccc([N+](=O)[O-])cc1	71	?	?	i	35

Screening results (PubChem BioAssay)
